Measurements taken from PubChem BioAssay (NCATS).
Results filed as inconclusive are left out. Unmarked numbers belong to inactive results. The source made the active and inactive calls. Calls follow the shape of the dose curve; as a rule, active = well fitted curve in the direction sought with a large enough effect; inconclusive = small, poorly fitted or top-dose-only effect, or another doubt; inactive = no such curve, though single readings can be large or run the other way.

Assay: qHTS Assay for Identifying Gametocytocidal Compounds (AID 743244);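 as to max response: actives lower the fluorescent signal which means gametocytes are killed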
Conditions: P. falciparum 3D7 stage III-V gametocytes, alamarBlue, 72 h; max response: stronger effect = lower value
Excerpt: Malaria cases and deaths have dropped 50% in 29 countries since 2000 due to the combined effects of long-lasting insecticidal bednets, indoor residual spraying, and artemisinin-based combination therapies (ACTs). This success has raised hopes for malaria eradication and consequently stimulated interest in developing new reagents that block gametocyte transmission such as novel and safe gametocytocidal drugs. However, previous drug development efforts have focused primarily on the asexual parasites that cause symptoms, but not malaria transmission. Consequently, patients can remain infectious for weeks after the clearance of asexual parasites and clinical symptoms. To be transmitted from person to person via a mosquito, the parasites must switch from asexual to sexual development and produce male and female gametocytes. Malaria gametocytes consist of five stages (I, II, III, IV and V). The late stage gametocytes (III, IV and V) are difficult to be cultured in vitro and the long lifespan of mature gametocytes allows them being transmitted from host to mosquitoes unless they are completely eliminated by gametocytocidal agents. To identify gametocytocidal compounds which are capable of killing late stage P. falciparum gametocytes, a high throughput gametocyte viability assay was employed. This assay uses oxidoreduction indicator, alamarBlue, as a general measure of metabolic activity of gametocytes. Within live cells, the nonfluorescent resazurin is reduced to resorufin, a bright red fluorescence dye. Fluorescence decreases upon treatment of gametocytocidal compounds. P. falciparum gametocyte (3D7 strain) was used in this study.
The 1536-well gametocycidal viability assay was based on the previous method of Tanaka et al. Stage III-V gametocytes were tested against three compound libraries, including 4265 compounds from NCGC pharmaceutical collection, 400 from Malaria Box library, and 550 from an internal collection of kinase inhibitors. Briefly, 2.5 ul/well incomplete medium was dispensed into each well of 1,536-well plates using the Multidrop Combi followed by 23 nl compound transferring using the NX-TR Pintool (WAKO Scientific Solutions, San Diego, CA). Then, 2.5 ul/well of gametocytes was dispensed with a seeding density of 20,000 cells/well using the Multidrop Combi. The assay plates were incubated for 72 h at 37C with 5% CO2. After addition of 5 ul/well of 2X AlamarBlue dye (Life Technologies, cat. no. DAL1100), the plates were incubated for 24 h at 37C with 5% CO2 and then were read in a fluorescence detection mode (Ex = 525 nm, Em = 598 nm) on a ViewLux plate reader (PerkinElmer).
% is scaled to controls: 0 for no effect and ±100 for the full control effect; potency is read from the fitted curve at half-maximal effect.

SMILES	max response [%]	Potency
C#CCC(Cc1cnc2nc(N)nc(N)c2n1)c1ccc(C(=O)N[C@@H](CCC(=O)O)C(=O)O)cc1 (stereo partly drawn)	4	
Cc1ccccc1C(=O)Nc1ccc(C(=O)N2CCCC(O)c3cc(Cl)ccc32)c(C)c1 (stereo not drawn)	1.39	
CCCCCCCCCCCCCCCC(=O)OC[C@@H](NC(=O)C(Cl)Cl)[C@H](O)c1ccc([N+](=O)[O-])cc1	5.04	
Cn1c(Nc2ccc(C(F)(F)F)cc2)nc2cc(Oc3ccnc(-c4ncc(C(F)(F)F)[nH]4)c3)ccc21		23.5 µM (active)
Nc1ccn(C[C@@H](CO)OCP(=O)(O)O)c(=O)n1	0.0749	
O=c1[nH]c(=O)n([C@H]2C[C@@H](O)[C@@H](CO)O2)cc1C=CBr	30.7	
CCCCCCCN(CC)CCCC(O)c1ccc(NS(C)(=O)=O)cc1 (stereo not drawn)	-2.04	
COC(=O)C1C2CC3c4[nH]c5cc(OC)ccc5c4CCN3CC2CC(OC(=O)c2cc(OC)c(OC)c(OC)c2)C1OC (stereo not drawn)		42.9 µM (active)
COc1ccc2cc([S+]([O-])Cc3ncc(C)c(OC)c3C)nc2c1	2.05	
CN[C@H](CC(C)C)C(=O)N[C@H]1C(=O)N[C@@H](CC(N)=O)C(=O)N[C@@H]2C(=O)N[C@H]3C(=O)N[C@H](C(=O)N[C@H](C(=O)O)c4cc(O)cc(O)c4-c4cc3ccc4O)[C@H](O)c3ccc(c(Cl)c3)Oc3cc2cc(c3O[C@@H]2O[C@H](CO)[C@@H](O)[C@H](O)[C@@H]2O[C@H]2C[C@](C)(N)[C@H](O)[C@H](C)O2)Oc2ccc(cc2Cl)[C@H]1O	-6.25	
Nc1ccn(C2CO[C@H](CO)O2)c(=O)n1 (stereo partly drawn)	19.9	
COc1cc2c(cc1OC)[C@@H]1C(=O)c3ccc4c(c3O[C@@H]1CO2)C=CC(C)(C)O4	-5.53	
N#Cc1ccc(COC[C@H]2O[C@@H](n3c(NCc4ccc(Cl)c(Cl)c4)nc4c(N)ncnc43)[C@@H](O)[C@@H]2O)cc1	-16.6	
